In PubChem BioAssay:
“And” between values parts separate entries of the source, which are not always exact repeats. Equal entries are not always repeated. Results filed as inconclusive are left out. The source made the active and inactive calls. Unless noted, the limit is not given here; nearly all actives have AC50 up to about 30 µM.

How the values were obtained:
[1] = viability loss in pontine glioma line – cell-based, SU-DIPG-XIII, MIPE4.0, CellTiter-Glo, qHTS, dose response (AID 1347061; cut-off not given, nearly all actives have AC50 up to about 37 µM;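 also: cells exposed to compound for 48 hours before readout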); conditions: CellTiter-Glo ATP luminescence
[2] = viability loss in pontine glioma line – cell-based, JHH-DIPG-1, MIPE4.0, CellTiter-Glo, qHTS, dose response (AID 1347062; cut-off not given, nearly all actives have AC50 up to about 27 µM;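 as to AC50: cells exposed to compound for two days before readout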); conditions: JHH-DIPG-1 viability, CellTiter-Glo ATP luminescence
[3] = viability loss in pontine glioma line – cell-based, SU-DIPG-IV, MIPE4.0, CellTiter-Glo, qHTS, dose response (AID 1347063); conditions: CellTiter-Glo ATP luminescence;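 also: compound exposure lasted 48 hours before the viability readout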
[4] = growth inhibition of DIPG cells – cell-based, MIPE4.0 library, CellTiter-Glo luminescence, qHTS (AID 1347066); conditions: SU-DIPG-VI viability, CellTiter-Glo ATP luminescence;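 also: cells exposed to compound for 48 hours before readout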
[5] = growth inhibition of DIPG cells – cell-based, MIPE5.0 library, qHTS (AID 1347068; cut-off not given, nearly all actives have IC50 up to about 30 µM;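 as to IC50: cells exposed to compound for 48 hours before viability readout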); conditions: SU-DIPG-XXV viability
[6] = viability loss with induced miR-34 in A549 – imaging, A549 dox-inducible miR-34, nuclei and caspase counts, primary screen (AID 1347080;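 active = compounds whose cell count with miR-34 switched on is under 0.7 times the count with it off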); conditions: A549 miR-34 inducible, Hoechst nuclei count, 48 h
[7] = MELAS cybrid and Rieske KO viability enhancers – cell-based, MELAS cybrids, Rieske KO mouse fibroblasts, CellTiter-Glo, primary screen (AID 1508586;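 active = mean z-score across replicates of 1.96 or higher in either the MELAS or the Rieske mutant cell line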;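 also: z relative to plate mean and SD of compound and empty wells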); conditions: low glucose
[8] = viability loss in pontine glioma line – cell-based, SU-DIPG-XXV, MIPE5.0, CellTiter-Glo, qHTS, dose response (AID 1347065; cut-off not given, nearly all actives have AC50 up to about 26 µM;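 also: cells exposed to compound for 48 hours before ATP readout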); conditions: CellTiter-Glo ATP luminescence
[9] = JHH-DIPG-1 glioma cell viability, MIPE5.0 library, CellTiter-Glo luminescence, qHTS (AID 1347067; cut-off not given, nearly all actives have AC50 up to about 26 µM;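 also: cells exposed to compound for 48 hours before readout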); conditions: JHH-DIPG-1 glioma viability, CellTiter-Glo ATP luminescence
[10] = viability loss in pontine glioma line – cell-based, SU-DIPG-XIII, MIPE5.0, CellTiter-Glo, qHTS, dose response (AID 1347064; cut-off not given, nearly all actives have AC50 up to about 23 µM;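 as to AC50: cells exposed to compound for 48 hours before the viability read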); conditions: CellTiter-Glo ATP luminescence
[11] = compounds altering HSF1 focus formation in cells – imaging, Selleck Cancer Library (AID 1347162; in the data active = plate-normalised HSF1 focus index below about 0.46); conditions: human cells, HSF1 nuclear foci imaging, at 10 µM; SSMD: measured here: HSF1 foci SSMD mean; cell count: measured here: cell number; plate-normalised HSF1 focus index: stronger effect = lower value
[12] = drug combination growth inhibition, ovarian cancer – cell-based, oncology-focused library, rucaparib conditional, profiling panel (AID 1508598;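 active = normalized viability below 100% at a tested concentration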); conditions: patient-derived ovarian cancer cells, CellTiter-Glo viability, 144 h, stronger effect = lower value
[13] = stronger effect = lower value, cell number ratio, induced over uninduced
[14] = measured here: relative caspase fold change +Dox/-Dox
[15] = measured here: total cells with miR-34 induction, stronger effect = lower value
[16] = measured here: total cells without miR-34 induction
[17] = MELAS cybrid survival, CellTiter-Glo 48 h, stronger effect = higher value
[18] = Rieske KO mouse fibroblast survival, CellTiter-Glo 72 h

With O=C(O)C(O)Cc1ccc(O)c(O)c1 (stereo not drawn) the outcome [1] was “inactive”, the outcome [2] was “inactive” and the outcome [3] was “inactive”. For the same compound, the outcome [4] was “inactive”, the outcome [5] was “inactive” and the fold change [6, 13] was 0.928 (inactive). For the same compound, the fold change [6, 14] was 0.6, the cell count [6, 15] was 9530 and the cell count [6, 16] was 10300. The z-score [7, 17] was -0.385 (inactive) and the z-score [7, 18] was 0.0393.

For CCCCCCCCCCCCc1ccc(S(=O)(=O)Nc2nncs2)cc1, the outcome [1] was “inactive”, the outcome [2] was “inactive” and the outcome [3] was “inactive”. The outcome [4] was “inactive”, the outcome [5] was “inactive” and the fold change [6, 13] was 0.927 (inactive). The fold change [6, 14] was 1.16, the cell count [6, 15] was 8010 and the cell count [6, 16] was 8650. For the same compound, the z-score [7, 17] was 0.533 (inactive) and the z-score [7, 18] was 0.0837.

In the case of C[C@H](NCc1ccc(OCc2cccc(F)c2)cc1)C(N)=O, the AC50 [1] is reported as 18.7 µM (active), the AC50 [2] is reported as 4.69 µM (active) and the AC50 [3] is reported as 9.35 µM (active). For the same compound, the AC50 [4] was 14.8 µM (active).

For O=C(NNC(=O)c1ccc(CNS(=O)(=O)c2ccc(F)c(Cl)c2)cc1)c1ccccc1, the outcome [1] was “inactive”, the outcome [2] was “inactive” and the outcome [3] was “inactive”. The outcome [4] was “inactive”.

In the case of CC[C@H]1OC(=O)[C@H](C)[C@@H](O[C@H]2C[C@@](C)(OC)[C@@H](O)[C@H](C)O2)[C@H](C)[C@@H](O[C@@H]2O[C@@H](C)C[C@H](N(C)C)[C@H]2O)[C@](C)(O)C[C@@H](C)C(=O)[C@H](C)[C@@H](O)[C@]1(C)O, the outcome [1] is reported as “inactive”, the outcome [2] is reported as “inactive” and the outcome [3] is reported as “inactive”. The outcome [4] was “inactive”.

For C[N+]1(C)[C@@H]2CC(OC(=O)C(O)(c3cccs3)c3cccs3)C[C@H]1[C@@H]1O[C@@H]12 (stereo partly drawn), the outcome [1] was “inactive”, the outcome [2] was “inactive” and the outcome [3] was “inactive”. The outcome [4] was “inactive”, the fold change [6, 13] was 0.899 (inactive) and the fold change [6, 14] was 1.32. The cell count [6, 15] was 10300, the cell count [6, 16] was 11500 and the z-score [7, 17] was -0.0486 (inactive). It also gave a z-score [7, 18] of -0.119.

With CCn1c(C(=O)N(C2CC2)C2CC2)cc2c3c(ncn3C)c(Nc3cc(C)n(C)n3)nc21 the outcome [1] was “inactive”, the outcome [2] was “inactive” and the outcome [3] was “inactive”. The outcome [4] was “inactive” and the outcome [5] was “inactive”.

For N=C1S/C(=C\c2ccc(-c3ccc4c(c3)C(=O)NC4=O)o2)C(=O)N1c1ccc(Br)cc1, the outcome [1] was “inactive”, the outcome [2] was “inactive” and the outcome [3] was “inactive”. The outcome [4] was “inactive” and the outcome [5] was “inactive”.

For COc1ccc2c(Oc3ccc(NC(=O)c4c(C)n(CC(C)(C)O)n(-c5ccccc5)c4=O)nc3)ccnc2c1, the outcome [1] was “inactive”, the outcome [2] was “inactive” and the AC50 [8] was 13.2 µM (active). For the same compound, the outcome [4] was “inactive”, the fold change [6, 13] was 0.842 (inactive) and the fold change [6, 14] was 0.917. The cell count [6, 15] was 7640, the cell count [6, 16] was 9080 and the z-score [7, 17] was -0.36 (inactive). The z-score [7, 18] was 1.01.

With CCCn1c(=O)c2[nH]c(C34CC5CC3C[C@@H](C5)C4)nc2n(CCC)c1=O the outcome [1] was “inactive”, the outcome [2] was “inactive” and the outcome [4] was “inactive”. The outcome [5] was “inactive”.

With c1ccc2c(Oc3nc(Nc4ccc(N5CCOCC5)cc4)c4ncn(C5CCCCC5)c4n3)cccc2c1 the outcome [1] was “inactive”, the outcome [2] was “inactive” and the outcome [4] was “inactive”. For the same compound, the AC50 [9] was 13.2 µM (active), the outcome [5] was “inactive” and the fold change [6, 13] was 0.897 (inactive) and 0.992 (inactive). For the same compound, the fold change [6, 14] was 0.721 and 0.438, the cell count [6, 15] was 5540 and 6870 and the cell count [6, 16] was 6180 and 6930. The z-score [7, 17] was -0.486 (inactive) and the z-score [7, 18] was 0.0671.

For O=C(O)C1(Cc2cccc(Nc3nccs3)n2)CCC(Oc2cccc(Cl)c2F)CC1 (stereo not drawn), the outcome [1] was “inactive”, the outcome [2] was “inactive” and the outcome [10] was “inactive”. For the same compound, the outcome [4] was “inactive”, the outcome [5] was “inactive” and the fold change [6, 13] was 1.01 (inactive). It also gave a fold change [6, 14] of 0.491, a cell count [6, 15] of 3320 and a cell count [6, 16] of 3280. For the same compound, the z-score [7, 17] was -0.373 (inactive) and the z-score [7, 18] was 0.69.

For Cc1c(-c2cccc3c(CCCOc4cccc5ccccc45)c(C(=O)O)n(Cc4cccnc4)c23)c(COc2ccc(N3CCN([S+](=O)([O-])N(C)C)CC3)cc2)nn1C, the outcome [1] was “inactive”, the outcome [2] was “inactive” and the AC50 [4] was 23.5 µM (active).

For Cc1cc(C(C)Nc2ccccc2)c2nc(N3CCOCC3)cc(=O)n2c1 (stereo not drawn), the outcome [1] was “inactive”, the outcome [2] was “inactive” and the outcome [4] was “inactive”. For the same compound, the outcome [9] was “inactive”, the outcome [5] was “inactive” and the fold change [6, 13] was 0.85 (inactive). It also gave a fold change [6, 14] of 1.05, a cell count [6, 15] of 5530 and a cell count [6, 16] of 6510. The z-score [7, 17] was -0.0991 (inactive) and the z-score [7, 18] was 1.51.

With COc1ccc(Cc2nccc3cc(OC)c(OC)cc23)cc1OC the outcome [1] was “inactive”, the outcome [2] was “inactive” and the outcome [10] was “inactive”. For the same compound, the outcome [8] was “inactive” and the outcome [4] was “inactive”.

For CC(C)(Cc1ccc2ccccc2c1)NC[C@@H](O)COc1cccc(Cl)c1C#N, the outcome [1] was “inactive”, the outcome [2] was “inactive” and the AC50 [10] was 8.33 µM (active). For the same compound, the AC50 [8] was 10.5 µM (active), the AC50 [9] was 10.5 µM (active) and the IC50 [5] was 13.2 µM (active).

In the case of Clc1cc(Cl)cc(CNc2ncncc2-c2ccc3c(c2)OCO3)c1, the outcome [1] is reported as “inactive”, the outcome [2] is reported as “inactive” and the outcome [4] is reported as “inactive”.

With COc1cc(OC2CCN(C)CC2)ccc1Nc1ncc2c(n1)n(C1CCCC1)c(=O)n2C the AC50 [1] was 16.6 µM (active), the AC50 [2] was 18.7 µM (active) and the AC50 [10] was 18.6 µM (active). The AC50 [8] was 13.2 µM (active), the AC50 [9] was 14.8 µM (active) and the IC50 [5] was 16.6 µM (active). For the same compound, the fold change [6, 13] was 0.984 (inactive), the fold change [6, 14] was 0.864 and the cell count [6, 15] was 5400. For the same compound, the cell count [6, 16] was 5490, the SSMD [11] was 1.43 and the cell count [11] was 7430. For the same compound, the plate-normalised HSF1 focus index [11] was 1.05 (inactive), the z-score [7, 17] was -0.255 (inactive) and the z-score [7, 18] was 0.614. The viability ([12]; at 0.000305 µM, OCI-C5x cells, with rucaparib 10 µM, 100% = cells with rucaparib alone) was 107% (inactive), the viability ([12]; at 0.000305 µM, OCI-C5x cells, without rucaparib) was 133% (inactive) and the viability ([12]; at 0.000305 µM, OCI-P5x cells, with rucaparib 20 µM, 100% = cells with rucaparib alone) was 116% (inactive). The viability ([12]; at 0.000305 µM, OCI-P5x cells, without rucaparib) was 112% (inactive), the viability ([12]; at 0.00122 µM, OCI-C5x cells, with rucaparib 10 µM, 100% = cells with rucaparib alone) was 107% (inactive) and the viability ([12]; at 0.00122 µM, OCI-C5x cells, without rucaparib) was 125% (inactive). For the same compound, the viability ([12]; at 0.00122 µM, OCI-P5x cells, with rucaparib 20 µM, 100% = cells with rucaparib alone) was 117% (inactive), the viability ([12]; at 0.00122 µM, OCI-P5x cells, without rucaparib) was 115% (inactive) and the viability ([12]; at 0.00488 µM, OCI-C5x cells, with rucaparib 10 µM, 100% = cells with rucaparib alone) was 107% (inactive). For the same compound, the viability ([12]; at 0.00488 µM, OCI-C5x cells, without rucaparib) was 120% (inactive), the viability ([12]; at 0.00488 µM, OCI-P5x cells, with rucaparib 20 µM, 100% = cells with rucaparib alone) was 110% (inactive) and the viability ([12]; at 0.00488 µM, OCI-P5x cells, without rucaparib) was 108% (inactive). For the same compound, the viability ([12]; at 0.0195 µM, OCI-C5x cells, with rucaparib 10 µM, 100% = cells with rucaparib alone) was 105% (inactive), the viability ([12]; at 0.0195 µM, OCI-C5x cells, without rucaparib) was 113% (inactive) and the viability ([12]; at 0.0195 µM, OCI-P5x cells, with rucaparib 20 µM, 100% = cells with rucaparib alone) was 112% (inactive).
